Sampled rows, rich in hits. Any-hit rate of the full collection: about 0.9%.
CDC25B-CDK2 inh: human CDC25B-CDK2/CyclinA binding inhibition | P30305+P24941 | HTRF CDC25B-CDK2/CyclinA binding, anti-His/anti-Flag; active compounds read high | z-score (test concentration not listed) | 94,000 compounds, 0.72% hits | AID 1259370; in the data active = z-score above about 3.2
TAR Tat displ: HIV-1 TAR-Tat binding disruption; HIV-1 TAR RNA, Tat peptide displacement FRET; active compounds read high; z-score (no concentration beside the values); 100,000 compounds, 0.6% hits; AID 1259389; active = z-score of 3 or more in at least 2 runs
* marks the source's active call; other numbers are inactive results; · = not tested or not shown.

SMILES | CDC25B-CDK2 inh | TAR Tat displ
O=C(NCC1CCCO1)c1cccc(N2C(=O)c3ccc([N+](=O)[O-])cc3C2=O)c1 (stereo not given) | 3.5* | ·
CC(Sc1nnc(-c2ccncc2)o1)C(=O)Nc1ccc2c(c1)OCCO2 (stereo not given) | 11* | 1.3
CCCSc1nc2c(c(=O)[nH]1)C(c1ccc(O)c(O)c1)CC(=O)N2 (stereo not given) | 7.8* | 8.5*
CCOC(=O)N1CCN(S(=O)(=O)c2ccc(C)cc2)C1 | -2.1 | 0.91
c1csc(-c2cc3ccccc3[nH]2)c1 | -1.2 | -1.2
Cc1oc2ncnc(N3CCOCC3)c2c1C(=O)NCCCN1CCCC1 | · | 0.82
N#CC1=C2SCN(c3ccccc3F)CN2C(=O)CC1c1cccc(F)c1 (stereo not given) | 6.6* | 0.19
COC(=O)c1cc(Nc2nc(C)nc3sc4c(c23)CCC4)cc(C(=O)OC)c1 | -1.8 | ·
CN(C)CCNc1cc(N2CCOCC2)c2noc3c2c1C(=O)c1ccccc1-3 | -2 | -1.4
Cc1ccc(-c2onc(C)c2C)cc1S(=O)(=O)N(C)Cc1ccco1 | · | 0.27
Cc1ccccc1CSc1nc2c(c(=O)[nH]1)C(c1ccc(O)c(O)c1)CC(=O)N2 (stereo not given) | 2.9 | 25*
Cc1ccc(-c2noc(COc3cc(C)ccc3C)n2)cc1 | -0.7 | ·
Cc1ccnc2nc(NC(=O)C(C)C)nn12 | -1.3 | 2.2
CCC(Sc1nc2ncccc2[nH]1)C(=O)Nc1ccc(F)cc1 (stereo not given) | · | 0.18
CCC1=Nc2cc(C(=O)NC(C)CC)ccc2Sc2ccccc21 (stereo not given) | 2.4 | -0.04
O=C1c2ccccc2-c2onc3c(N4CCOCC4)cc(Nc4ccccc4)c1c23 | -2.2 | 0.02
C[C@@H]1O[C@@H](O[C@H]2[C@H](Oc3cc(O)c4c(c3)O[C@H](c3ccc(O)cc3)CC4=O)O[C@H](CO)[C@@H](O)[C@@H]2O)[C@H](O)[C@H](O)[C@H]1O | · | 0.91
CCc1nc(-c2csc(S(=O)(=O)N3CCC(C(=O)N4CCCCC4)CC3)c2)no1 | · | 1.7
CCN(CC)c1ccc(/C=C/c2ccc([N+](=O)[O-])cc2C#N)cc1 | -2.3 | ·
O=C1NC(c2ccco2)c2c(-c3ccccc3)n[nH]c21 (stereo not given) | · | 0.61
COc1ccc(C2=Nc3ccc(F)cc3NC(c3ccccc3)=N2)cc1 | -2.9 | -0.26
CN1CCN(c2cc(Nc3ccc(N(C)C)cc3)c3c4c(onc24)-c2ccccc2C3=O)CC1 | -0.4 | -1.2
CCN1CCN(C(=O)c2c(C)oc3c2cc(OC(C)=O)c2ccccc23)CC1 | 7.7* | -2.3
CCCCOC(=O)C1=C(C)NC2=C(C(=O)CC(c3ccccc3)C2)C1c1ccco1 (stereo not given) | 1.4 | 1.6
CCN1C(=O)C2(c3ccccc31)C(C(=O)Nc1cccc(SC)c1)CC1CSCN12 (stereo not given) | · | 20*
SMILES | CDC25B-CDK2 inh | TAR Tat displ
O=C(c1ccc2c(c1)C(=O)c1ccccc1-2)c1ccccc1Br | -1.4 | ·
COc1ccccc1C1c2c(-c3ccc(Cl)cc3)n[nH]c(=O)c2Nc2nnnn21 (stereo not given) | -0.74 | -0.01
O=C(O)c1ccccc1Sc1cc(C(=O)O)c(Sc2ccccc2C(=O)O)cc1C(=O)O | 15* | ·
O=c1[nH]c2ccc(S(=O)(=O)N3CCN(c4cccc(Cl)c4)CC3)cc2[nH]c1=O | 16 | 20*
CC1CC(=O)Nc2cc(S(=O)(=O)N(Cc3ccco3)C3CCCC3)ccc2S1 (stereo not given) | · | -0.26
CCc1ccc(C(c2ccc(CC)o2)c2cc3c(cc2[N+](=O)[O-])OCCO3)o1 | 4.4* | ·
Cc1ccc(Oc2nc3ccccc3n3c(C)nnc23)cc1C | 0.64 | ·
CC(C)Nc1cc(N2CCOCC2)c2noc3c2c1C(=O)c1ccccc1-3 | 1.9 | 6.2*
Oc1cc2c(cc1O)C1c3ccc(O)c(O)c3OCC1(O)C2 (stereo not given) | · | 29*
Cc1ccc(C2CC(=O)NC(SCc3ccccc3)=C2C#N)o1 (stereo not given) | -0.84 | -0.17
Clc1ccccc1Cc1nnc(-c2cccs2)o1 | -1.2 | -0.19
Clc1ccc(-c2noc3ncnc(NC4CCN(Cc5ccccc5)CC4)c23)cc1 | -0.29 | 1.2
CC(=O)Nc1c2n(c3ccccc13)CC(C)(C(=O)NC1CCCC1)N(C1CCCCC1)C2=O (stereo not given) | · | 1.3
Cc1ccccc1-c1nnc(CS(=O)(=O)c2ccccc2)o1 | 0.51 | 1.6
Cc1nc2c(c(SCC(=O)Nc3nc4c(s3)CCCC4)n1)CCC2 | -0.41 | 0.69
O=c1oc(-c2ccccc2)cc(Cl)c1Cl | 14* | 1.2
CCSc1nc2c(c(=O)[nH]1)C(c1cccc(O)c1)CC(=O)N2 (stereo not given) | -1.4 | 0.62
Cc1c(C(=O)O)sc2ncnc(NCc3cccs3)c12 | · | 9.8*
CCCSC1=C(C#N)C(c2ccc(O)c(OCC)c2)CC(=O)N1 (stereo not given) | -1.1 | -0.28
CCc1noc2nc(C)nc(N3CCCC(C(=O)NC4CC4)C3)c12 (stereo not given) | · | 3.7
O=c1c([N+](=O)[O-])c(O)c2cccc3c2n1CCC3 | -1.3 | ·
COc1ccc(Nc2cc(N3CCC(=O)CC3)c3noc4c3c2C(=O)c2ccccc2-4)cc1 | 0.9 | -0.22
CC(NC(=O)c1cnc2sccn2c1=O)c1ccc2c(c1)OCCO2 (stereo not given) | · | 1.4
Cc1ccc(-c2nc(-c3ccccn3)no2)cc1C | -0.72 | -0.09
O=C(Nc1sc2c(c1C(=O)NCc1ccco1)CCCC2)c1csnn1 | 0.49 | 0.46
SMILES | CDC25B-CDK2 inh | TAR Tat displ
CCCS(=O)(=O)c1ncc(Cl)c(C(=O)N(Cc2ccc(F)cc2)C2CCS(=O)(=O)C2)n1 (stereo not given) | -1.6 | 1.6
CSc1ccc(C2CC(=O)N3CN(Cc4ccccc4)CSC3=C2C#N)cc1 (stereo not given) | 1.5 | -2.2
CCc1ccc(C2CC(=O)N3CN(C4CCCCC4)CSC3=C2C#N)cc1 (stereo not given) | 3.9* | -1.2
COC(=O)c1cc2sccc2n1CC(=O)c1ccccc1 | 9.2* | 0.2
COc1ccc2c(=O)c(-c3cc4c(cc3OC)OCO4)coc2c1 | · | 20*
Cc1ccccc1C(=O)Nc1nc(SCc2ccc(Cl)cc2)n[nH]1 | -1.7 | ·
Cc1cc(C)c2oc(C(=O)Nc3sc4c(c3C(=O)NCc3ccco3)CCC4)cc(=O)c2c1 | -1.2 | -0.05
Cc1cc(C)c2nc(C)cc(Nc3ccc(N(C)C)cc3)c2c1 | -2.8 | 3.6
Nc1ccc2nc(/C=C/c3ccccc3)[nH]c2c1 | -2.8 | -1.3
Cn1c(=O)c2cc(C(=O)NC3CCCC3)sc2c2ccccc21 | 3* | -0.7
CCCNC(=O)C1=Cc2cc(Br)ccc2OC=C1 | 0.77 | 1.2
O=C(O[C@@H]1Cc2c(O)cc(O)cc2O[C@@H]1c1cc(O)c(O)c(O)c1-c1c([C@H]2Oc3cc(O)cc(O)c3C[C@H]2O)cc(O)c(O)c1O)c1cc(O)c(O)c(O)c1 | · | 4.7*
N#CC1=C2SCN(c3ccccc3)CN2C(=O)CC1c1cccs1 (stereo not given) | 17* | -0.09
CC(C)(C)C1CCc2c(sc3nc(CCC(=O)N4CCC(C(N)=O)CC4)[nH]c(=O)c23)C1 (stereo not given) | · | 0.16
Fc1ccccc1-c1ccc(-c2nn3c(-c4ccco4)nnc3s2)o1 | -0.12 | 20*
COc1cnc(CSc2ccc(F)cc2)cc1OCC(=O)NCC1CCCO1 (stereo not given) | · | 1.3
CN(C)S(=O)(=O)c1cccc(C(=O)NC2CCS(=O)(=O)C2)c1 (stereo not given) | · | 1.1
COCCNc1cc(N2CCCCC2)c2noc3c2c1C(=O)c1ccccc1-3 | 1.7 | 8.1*
Cc1ccc(C)c(N2CCN(S(=O)(=O)c3cnc[nH]3)CC2)c1 | -1.5 | -0.94
O=C(NCc1ccco1)C1CCCN(c2nc3ccccc3n3cccc23)C1 (stereo not given) | · | 2.8
COC(=O)CCc1ccc(OCC(O)CNC(C)C)cc1 (stereo not given) | · | 1.5
O=C(Nc1ccc(F)cc1)c1ccc(Cn2nc(N3CCN(c4ccc(F)cc4)CC3)ccc2=O)o1 | · | 0.64
